Experimental data as given in the supplement of paper PMC6555819.

Legend:
Assay in all cases: PBM binding z-score (relative to random genomic background probes); higher = stronger binding; sequences stand for … in GC…GCGATTGACAGCGTAGAATGAAGG
[1] = test system: FXR:RXRa (NR concentration 270 nM, RXRa partner concentration 90 nM)
Outline: (§1)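 Custom Agilent 4×180K protein-binding microarrays carried double-stranded probes. Their 34-nt variable regions held direct-repeat seeds, single-nucleotide variants, half-site ablations and random human genomic background sequences. Arrays were incubated 1 h with ligand-free nuclear receptor dimers in PBS pH 7.4, 2% milk, 0.02% Triton X-100, 1 mM DTT, 0.2 mg/mL BSA and 0.4 mg/ml salmon testes DNA. Antibodies against each partner (one per run) detected binding, and scanned fluorescence was regression-normalized. Binding z-scores use random background probes as reference.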

[2] = test system: LXRa:RXRa (NR concentration 270 nM, RXRa partner concentration 90 nM)
Outline: as §1

[3] = test system: LXRa homodimer (NR concentration 270 nM)
Outline: as §1

[4] = test system: LXRb:RXRa (NR concentration 270 nM, RXRa partner concentration 90 nM)
Outline: as §1

[5] = test system: LXRb homodimer (NR concentration 270 nM)
Outline: as §1

[6] = test system: PPARa:RXRa (NR concentration 270 nM, RXRa partner concentration 90 nM)
Outline: as §1

[7] = test system: PPARg:RXRa (NR concentration 180 nM, RXRa partner concentration 90 nM)
Outline: as §1

[8] = test system: PPARg:RXRa 270nM:90nM, anti-RXR (NR concentration 270 nM, RXRa partner concentration 90 nM)
Outline: as §1

[9] = test system: PPARg:RXRa 30nM:10nM, anti-RXR (NR concentration 30 nM, RXRa partner concentration 10 nM)
Outline: as §1

[10] = test system: PPARg:RXRa 90nM:30nM, anti-RXR (NR concentration 90 nM, RXRa partner concentration 30 nM)
Outline: as §1

[11] = test system: PPARg:RXRa DBDmut IVT, anti-RXR (DBD mutation: RXRa K156A/R161A, NR concentration 270 nM, RXRa partner concentration 90 nM)
Outline: as §1

[12] = test system: PPARg:RXRa IVT, anti-PPARg (NR concentration 270 nM, RXRa partner concentration 90 nM)
Outline: as §1

[13] = test system: PPARg DBDmut:RXRa IVT, anti-PPARg (DBD mutation: PPARg1 K132A/R137A, NR concentration 270 nM, RXRa partner concentration 90 nM)
Outline: as §1

[14] = test system: PPARg DBDmut IVT, anti-PPARg (DBD mutation: PPARg1 K132A/R137A, NR concentration 270 nM)
Outline: as §1

[15] = test system: PPARg homodimer (NR concentration 180 nM)
Outline: as §1

[16] = test system: PXR:RXRa (NR concentration 270 nM, RXRa partner concentration 90 nM)
Outline: as §1

[17] = test system: PXR homodimer (NR concentration 270 nM)
Outline: as §1

[18] = test system: RARa:RXR (NR concentration 270 nM, RXRa partner concentration 90 nM)
Outline: as §1

[19] = test system: RARa homodimer (NR concentration 270 nM)
Outline: as §1

[20] = test system: RARb:RXRa (NR concentration 270 nM, RXRa partner concentration 90 nM)
Outline: as §1

Sequence | PBM binding z-score [1] | PBM binding z-score [2] | PBM binding z-score [3] | PBM binding z-score [4] | PBM binding z-score [5] | PBM binding z-score [6] | PBM binding z-score [7] | PBM binding z-score [8] | PBM binding z-score [9] | PBM binding z-score [10] | PBM binding z-score [11] | PBM binding z-score [12] | PBM binding z-score [13] | PBM binding z-score [14] | PBM binding z-score [15] | PBM binding z-score [16] | PBM binding z-score [17] | PBM binding z-score [18] | PBM binding z-score [19] | PBM binding z-score [20]
GCTTACGGGTCAAAGGTTATAGCATGAATAGAAT | 7.45 | 5.9 | 0.64 | 6.1 | 0.563 | 6.96 | 11.1 | 9.42 | 9.01 | 9.91 | 4.91 | 5.87 | 1.16 | 0.991 | 2.12 | 6.26 | 0.29 | 8.55 | 0.989 | 4.79
ATATGTAGGTTAAGGGCCATTCAGGTTGGTTCGC | 0.756 | 0.989 | 0.305 | 0.911 | 0.0829 | 4.43 | 7.86 | 7.32 | 6.65 | 7.62 | 7.52 | 6.88 | 2.91 | 2.4 | 1.27 | 0.874 | 0.768 | 0.938 | 0.601 | 1.5
ATATGTAGGTTATCGAGTCATTCAGTTTGCGCAT | 0.672 | 1.1 | 0.419 | 1.04 | 0.701 | 3.37 | 4.61 | 4.14 | 2 | 3.27 | 6.65 | 6.84 | 3.25 | 2.73 | 1.91 | 0.622 | 0.241 | 0.687 | 1 | 0.872
TCATATGGGTAAAGGTGAAAGTCGAACGATATGA | 0.574 | 1.13 | -0.287 | 1.09 | -0.607 | 3.53 | 5.17 | 5.52 | 4.64 | 5.69 | 3.36 | 3.75 | 1.24 | 0.532 | 0.852 | 0.764 | -0.418 | 1.66 | 0.221 | 1.79
AGTCAAAGTTCATATAGGTAACGTAAGATATGCT | 6.32 | 5.7 | 5.15 | 3.66 | 2.13 | 4.62 | 6.76 | 6.08 | 3.4 | 5.1 | 0.943 | 3.97 | 1.58 | 0.96 | 2.46 | 4.96 | 5 | 3.57 | 1.52 | 4.69
CCTATTAGTTGACCATAAGGCCAACCGAAGCTCG | 0.949 | 0.37 | 0.825 | 0.782 | 0.89 | 0.392 | 0.405 | 0.45 | 0.0484 | 0.551 | 0.55 | 0.487 | 0.478 | 0.312 | 1.95 | 0.947 | 1.1 | 0.845 | 1.87 | 1.34
TCTTGTAGATCAATAGAGGTTTAGAAAGTGCGCT | 0.391 | 0.283 | -0.272 | 0.00462 | -0.299 | 0.237 | -0.452 | 1.23 | 2.5 | 1.69 | 1.65 | 0.249 | 0.996 | 0.224 | -0.539 | 0.49 | -0.0138 | 0.588 | 0.0314 | -0.311
TAGCCTAGGTCATGCGGGCCAGTATTGTGTCGGC | 3.83 | 2.94 | 0.0608 | 1.71 | -0.269 | 3.48 | 1.84 | 2.13 | 0.0531 | 1.17 | 1.92 | 3.17 | -0.152 | -1.19 | 0.001 | 1.34 | -0.847 | 1.82 | -1.27 | 3.69
CAAACTAGGTCAAAGGTCAATGTCGAGCCAACCA | 8.32 | 7.09 | 4.92 | 6.96 | 2.33 | 7.33 | 14 | 11.7 | 13.6 | 14.2 | 8.75 | 9.22 | 5.2 | 5.46 | 8.27 | 7.07 | 1.86 | 8.9 | 4.59 | 5.51
CCTACTGGGCCACGAAAGGTCATTGACTCAGTGA | 4.14 | 5.29 | 4.5 | 4.65 | 0.406 | 5 | 4.93 | 4.87 | 2.71 | 4.15 | 5.69 | 5.8 | 0.0683 | -0.677 | 2.13 | 5.15 | 1.92 | 5.49 | 0.622 | 4.03
GCTCGGAGGAGAAGGTCAGAGCTTTGTCCGTAGA | 0.655 | 0.736 | -0.584 | 0.516 | -1.44 | 1.79 | -0.0558 | 0.967 | -0.721 | 0.353 | -0.348 | 0.169 | -0.938 | -2.35 | 0.184 | 1.06 | -1.02 | 1.58 | -1 | 2.3
TTACCAAGGTAAGCTGAGGTCGTTGATCCAACTC | 0.46 | 2.12 | -0.287 | 0.881 | -0.769 | 1.3 | -0.244 | 0.0724 | -0.421 | -0.31 | -0.0286 | 0.407 | -0.293 | -0.159 | -0.361 | 3.52 | 0.144 | 1.9 | -1.52 | 0.571
CCTGCTAGGTCAATGGTCAGCCAAAGCAGCTCGC | 2.77 | 2.02 | 0.0245 | 1.36 | -0.223 | 3.1 | 5.04 | 5.03 | 2.96 | 5.02 | 4.18 | 3.97 | -0.884 | -0.321 | 1.16 | 0.76 | -0.543 | 1.52 | -0.219 | 3.77
CGAACTTGGTCAGAACAGGACAGTGAAGGATGAT | -0.314 | -0.426 | -0.321 | -0.516 | -0.663 | -0.129 | 0.567 | -0.142 | -0.0842 | -0.55 | -0.158 | 0.0276 | 0.221 | -0.53 | -0.163 | -0.41 | 0.0699 | 0.0937 | -0.39 | 0.542
